Inconclusive results are not listed. A number with no mark means an inactive call. Calls of active or inactive are those of the source. The call rests on the fitted dose curve; in most records, active means well fitted curve in the direction sought with a large enough effect; inconclusive means small, poorly fitted or top-dose-only effect, or another doubt; inactive means no such curve, though single readings can be large; an effect the other way counts as inactive or inconclusive.

The first test has as its system Zika virus NS2B-NS3 protease (linked construct). The test is described as follows: Primary screen NINDS Rhodamine qHTS for Zika virus inhibitors (AID 1347160). Further: nearly all actives have a fitted effect of over 55% in size. On activity change, negative = inhibition: on the % scale 0 is the no-effect control and ±100 the full control effect. The conditions noted are these: purified NS2B-NS3 protease, Rhodamine110 substrate fluorescence; series mostly up to 57.1 µM; activity change, negative = inhibition: at the top concentration. The method in brief: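 Rhodamine110-peptide cleavage (1.5 µM substrate) by 25 nM linked NS2B-NS3 enzyme at pH 8.0 (Tris, Tween 20), after 15 min RT preincubation with compounds; 15-min fluorescence change normalized to controls and Hill-fitted.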
Background: qHTS replaces the single test concentration by a dilution series.
Regarding `Nc1ncnc2n[nH]c(Nc3ccc(F)cc3)c12`, the “activity change, negative = inhibition” value is 4.96%.
`CN(CC1(C)CCCO1)S(=O)(=O)c1ccc(Cl)c(S(N)(=O)=O)c1` (configuration not stated): the molecule was called inactive.
In the case of `COc1cc(C(=O)OC(COCCC(C)C)CN2CCOCC2)cc(OC)c1OC` (configuration not stated), the “activity change, negative = inhibition” value was 14.7%.
For `O=[N+]([O-])c1ccc(-c2nc(-c3ccc(F)cc3)c(-c3ccncc3)[nH]2)cc1`, the “activity change, negative = inhibition” value is 21.9%.
In the case of `CC[N+]1(CC)CCC(=C(c2ccccc2)c2ccccc2)C1C` (configuration not stated), the “activity change, negative = inhibition” value was 17.5%.

Test system in another test: not listed separately
The test is described as follows: Confirmatory screen NINDS Rhodamine qHTS for Zika virus inhibitors (AID 1347161). Further: nearly all actives have a fitted effect of over 60% in size. Further: potency means the concentration at half of the fitted maximal effect.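 On activity change, negative = inhibition: plate controls were no-inhibitor control for no effect and no-enzyme control for full effect.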 The conditions noted are these: purified enzyme assay, Rhodamine110 substrate fluorescence, 15 min; series mostly up to 22.2 µM; activity change, negative = inhibition: at the top concentration. The essentials:
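Percent inhibition, normalized to uninhibited and enzyme-free controls, is fitted to a 4-parameter Hill equation. Fluorescence change comes from a 15-min cleavage of 1.5 microM bis-peptide Rhodamine110 substrate by 25 nM linked NS2B-NS3 at room temperature.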
Turning to `O=C(Nc1ccc(S(=O)(=O)N2CCOCC2)cc1)c1cc(Cl)ccc1NS(=O)(=O)c1ccc(Cl)s1`, the Potency was 1.75 µM (active).
The same measure, in the same setting: as for `CCC(=O)O[C@H]1[C@H](O[C@@H]2[C@@H](C)[C@H](O[C@H]3C[C@@](C)(OC)[C@@H](O)[C@H](C)O3)[C@@H](C)C(=O)O[C@H](CC)[C@@](C)(O)[C@H](O)[C@@H](C)C(=O)[C@H](C)C[C@@]2(C)O)O[C@H](C)C[C@@H]1N(C)C`, the figure is 2.78 µM (active).
On the same count and under the same terms, the figure for `O=C1NC(=O)/C(=C/c2ccc3c(c2)OC(F)(F)O3)S1` is 7.84 µM (active); for `O=C1OC2(c3ccccc31)c1cc(I)c(O)c(I)c1Oc1c2cc(I)c(O)c1I` it is 17.8 µM (active).
On to `O=C(COCCOCCOCC(=O)Nc1c(I)cc(I)c(C(=O)O)c1I)Nc1c(I)cc(I)c(C(=O)O)c1I`, for which the “activity change, negative = inhibition” value is -4.46% [at 114 µM].
`O=C(CCCCC(=O)Nc1c(I)cc(I)c(C(=O)O)c1I)Nc1c(I)cc(I)c(C(=O)O)c1I`: the “activity change, negative = inhibition” value is 1.64%.

For the next test, the system named is Zika virus NS2B-NS3 protease (linked). The test is described as follows: 384 well plate NINDS AMC confirmatory qHTS for Zika virus inhibitors (AID 1347163). Further: nearly all actives have a fitted effect of over 50% in size. Further: potency means the concentration at half of the fitted maximal effect.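 On activity change, negative = inhibition: linked protease at 5 30 or 60 nM final depending on run; fluorescence of AMC released from Ac-VKTGKR-AMC peptide cleaved by the protease; top concentration of the series differs between compounds; 0% = no-inhibitor control and -100% = no-enzyme control.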 The conditions noted are these: Recombinant NS2B-NS3 protease, Ac-VKTGKR-AMC fluorescence; series mostly up to 100 µM; activity change, negative = inhibition: at the top concentration. The method in brief: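 Enzyme (5, 30 or 60 nM final) first met test compounds for ~15 min. The AMC-tagged peptide Ac-VKTGKR-AMC followed at 30 microM. Fluorescence was then recorded at 25 min and scaled against no-enzyme and no-inhibitor wells.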
Regarding `O=C(Nc1ccc(S(=O)(=O)N2CCOCC2)cc1)c1cc(Cl)ccc1NS(=O)(=O)c1ccc(Cl)s1`, the “activity change, negative = inhibition” value is 548%.
Regarding `CCC(=O)O[C@H]1[C@H](O[C@@H]2[C@@H](C)[C@H](O[C@H]3C[C@@](C)(OC)[C@@H](O)[C@H](C)O3)[C@@H](C)C(=O)O[C@H](CC)[C@@](C)(O)[C@H](O)[C@@H](C)C(=O)[C@H](C)C[C@@]2(C)O)O[C@H](C)C[C@@H]1N(C)C`, the Potency is 355 µM (active).
For `O=C1NC(=O)/C(=C/c2ccc3c(c2)OC(F)(F)O3)S1`, the Potency is 7.94 µM (active).
On the same count and under the same terms, the figure for `CN(C)[C@@H]1C(=O)C(C(N)=O)=C(O)[C@@]2(O)C(=O)C3=C(O)c4c(O)cccc4C[C@H]3C[C@@H]12` is 126 µM (active).

A further test concerns Zika virus NS2B-NS3 protease (linked construct). The test is described as follows: 384 well plate NINDS Rhodamine confirmatory qHTS for Zika virus inhibitors (AID 1347164).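 Further: fluorescence from protease cleavage of Ac-LKRR-rhodamine 110 substrate; potency means the concentration at half of the fitted maximal effect; nearly all actives have a fitted effect of over 65% in size.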 The conditions noted are these: rhodamine-110 peptide substrate fluorescence. The method in brief:
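Fluorescence at 485/538 nm was measured 25 minutes after adding 10 microM Ac-LKRR-Rd substrate, in the dark at room temperature. The protease (5, 30 or 60 nM final) had been preincubated ~15 minutes with compound; aprotinin as control.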
As to `O=C(Nc1ccc(S(=O)(=O)N2CCOCC2)cc1)c1cc(Cl)ccc1NS(=O)(=O)c1ccc(Cl)s1`, the Potency is 10 µM (active).
Take `CCC(=O)O[C@H]1[C@H](O[C@@H]2[C@@H](C)[C@H](O[C@H]3C[C@@](C)(OC)[C@@H](O)[C@H](C)O3)[C@@H](C)C(=O)O[C@H](CC)[C@@](C)(O)[C@H](O)[C@@H](C)C(=O)[C@H](C)C[C@@]2(C)O)O[C@H](C)C[C@@H]1N(C)C`: the Potency was 63.1 µM (active).
The same measure, in the same setting: the figure for `O=C1NC(=O)/C(=C/c2ccc3c(c2)OC(F)(F)O3)S1` is 5.01 µM (active).

Another test deals with Lysine-specific demethylase 5B (Homo sapiens) (UniProt Q9UGL1). The test is described as follows: Optimization screen for KDM5B Histone Demethylases FDH coupled qHTS against the LOPAC library (AID 1347166). Further: 0% is about no effect. The settings on record: KDM5B demethylation, FDH-coupled NADH fluorescence (FDH is formaldehyde dehydrogenase); series mostly up to 57.5 µM; activity, negative = inhibition: at the top concentration. The method in brief: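 KDM5BDeltaAP (200nM final) in 50mM HEPES pH 7.5, 0.01% Tween-20 was preincubated with compound for 10 min at room temperature. A substrate mix of 12.5uM H3K4Me3, 25uM a-ketoglutarate, ascorbate, Fe2+, NAD+ and formaldehyde dehydrogenase was then added. NADH fluorescence (340/450 nm) was read initially and after 30 min.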
Chain of Lysine-specific demethylase 5B (Homo sapiens) (Q9UGL1 whole entry, looked up): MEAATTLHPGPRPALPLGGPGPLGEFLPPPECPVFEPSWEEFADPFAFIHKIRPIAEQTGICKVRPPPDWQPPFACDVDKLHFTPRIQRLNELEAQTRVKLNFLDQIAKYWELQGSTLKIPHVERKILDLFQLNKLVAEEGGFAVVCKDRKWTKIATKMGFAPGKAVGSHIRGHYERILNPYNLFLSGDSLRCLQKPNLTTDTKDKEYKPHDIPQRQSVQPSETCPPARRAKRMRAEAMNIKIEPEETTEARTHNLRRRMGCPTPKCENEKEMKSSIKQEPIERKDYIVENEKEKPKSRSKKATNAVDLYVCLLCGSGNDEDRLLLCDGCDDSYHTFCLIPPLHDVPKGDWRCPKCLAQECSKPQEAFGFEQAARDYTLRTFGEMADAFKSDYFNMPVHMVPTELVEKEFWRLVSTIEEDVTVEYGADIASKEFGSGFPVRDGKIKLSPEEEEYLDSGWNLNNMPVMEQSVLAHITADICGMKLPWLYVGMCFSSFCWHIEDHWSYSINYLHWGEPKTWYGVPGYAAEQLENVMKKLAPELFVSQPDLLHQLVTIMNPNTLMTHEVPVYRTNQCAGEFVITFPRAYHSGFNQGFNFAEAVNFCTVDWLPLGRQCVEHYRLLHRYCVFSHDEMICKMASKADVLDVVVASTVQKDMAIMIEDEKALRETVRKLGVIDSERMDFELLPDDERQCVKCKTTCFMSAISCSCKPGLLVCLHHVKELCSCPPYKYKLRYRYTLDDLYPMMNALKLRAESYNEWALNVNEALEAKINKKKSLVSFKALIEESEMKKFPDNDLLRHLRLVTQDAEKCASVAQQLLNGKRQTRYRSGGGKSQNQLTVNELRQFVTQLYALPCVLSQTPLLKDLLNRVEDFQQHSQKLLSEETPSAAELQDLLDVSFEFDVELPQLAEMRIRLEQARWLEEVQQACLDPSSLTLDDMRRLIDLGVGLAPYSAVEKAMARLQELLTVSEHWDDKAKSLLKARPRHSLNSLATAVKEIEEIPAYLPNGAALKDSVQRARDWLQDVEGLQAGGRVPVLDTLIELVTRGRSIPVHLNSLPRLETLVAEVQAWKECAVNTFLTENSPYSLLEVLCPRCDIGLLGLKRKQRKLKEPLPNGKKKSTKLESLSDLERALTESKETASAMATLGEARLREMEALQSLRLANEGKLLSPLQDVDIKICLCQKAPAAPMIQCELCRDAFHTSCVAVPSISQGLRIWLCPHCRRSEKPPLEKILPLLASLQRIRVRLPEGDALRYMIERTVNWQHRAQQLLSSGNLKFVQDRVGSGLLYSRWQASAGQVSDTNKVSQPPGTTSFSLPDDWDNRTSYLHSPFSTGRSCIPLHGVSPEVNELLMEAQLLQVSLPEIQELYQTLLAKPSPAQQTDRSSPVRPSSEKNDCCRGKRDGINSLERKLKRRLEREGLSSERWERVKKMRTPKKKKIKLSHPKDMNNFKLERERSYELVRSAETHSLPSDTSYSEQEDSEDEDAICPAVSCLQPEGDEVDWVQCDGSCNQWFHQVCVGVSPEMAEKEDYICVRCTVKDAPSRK
With `Clc1ccc2c(c1)N=C(N1CCNCC1)c1ccccc1N2`, the “activity, negative = inhibition” value is -6.66%.
The same measure, in the same setting: as for `Cn1cnc2c(NCc3ccccc3)nc(NCCO)nc21`, the figure is -5.69%; as for `CN(C)c1cc2c(Nc3ccc4c(cnn4Cc4ccccc4)c3)ncnc2cn1`, -14.8%.
On to `COc1ccccc1N1CCN(CCN2C(=O)CC3(CCCC3)CC2=O)CC1`, for which the “activity, negative = inhibition” value is -7.11%.
With `NC(N)=NCCCCN=C(N)N`, the “activity, negative = inhibition” value was -7.39%.
In the case of `Cc1nn(-c2ccccc2)c(C)c1/C=N/N1CCN(Cc2ccccc2)CC1`, the “activity, negative = inhibition” value is -5.05%.
The same measure, in the same setting: as for `O=C1NC(=O)/C(=C/c2ccc3c(c2)OC(F)(F)O3)S1`, the figure is -12.9%.
For `N[C@@H](Cn1ccc(=O)c(O)c1)C(=O)O`, the “activity, negative = inhibition” value is 2.65%.
Same read-out and setting: the figure for `O=C1NC(c2cccc([N+](=O)[O-])c2)=CCN1c1ccccc1O` is -7.48%; for `COC(=O)C1=CO[C@@H](O)[C@@H]2C(CO)=CC[C@H]12` it is -10.1%; for `CCN(CC)CCNC(=O)c1ccc(NS(C)(=O)=O)cc1` it is -2.41%.
Same read-out and setting: as for `C[N+](C)(C)CCO`, the figure is 1.03%.
Same read-out and setting: the figure for `Nc1ncnc2n[nH]c(Nc3ccc(F)cc3)c12` is -6.95%; for `O=[N+]([O-])c1ccc(-c2nc(-c3ccc(F)cc3)c(-c3ccncc3)[nH]2)cc1` it is -17.6%.

Test system in a further test: not listed separately
The test is described as follows: Vero cells viability qHTS for Zika virus inhibitors (AID 1347167). Further: on the % scale 0 is the no-effect control and ±100 the full control effect. The conditions noted are these: cytotoxicity counter-screen (Zika); series mostly up to 45.9 µM; activity change, negative = cytotoxicity: at the top concentration. The essentials:
(§1)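 Luminescent ATP readout (CellTiter Glo) after 30 min at 37 degrees C gives viability; cells in DMEM + 4% FBS were treated 24 to 48 hours with compound, following overnight attachment.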
Turning to `O=C(Nc1ccc(S(=O)(=O)N2CCOCC2)cc1)c1cc(Cl)ccc1NS(=O)(=O)c1ccc(Cl)s1`, the “activity change, negative = cytotoxicity” value was -8.19%.
Still for that read-out and setting: as for `CCC(=O)O[C@H]1[C@H](O[C@@H]2[C@@H](C)[C@H](O[C@H]3C[C@@](C)(OC)[C@@H](O)[C@H](C)O3)[C@@H](C)C(=O)O[C@H](CC)[C@@](C)(O)[C@H](O)[C@@H](C)C(=O)[C@H](C)C[C@@]2(C)O)O[C@H](C)C[C@@H]1N(C)C`, the figure is -0.423%; as for `COc1c(C)c2c(c(O)c1C/C=C(\C)CCC(=O)OCCN1CCOCC1)C(=O)OC2`, -4.63%.
Take `N[C@@H](Cc1cc(I)c(O)c(I)c1)C(=O)O`: the “activity change, negative = cytotoxicity” value was -1.71%.
With `Cc1nc(C2CCCCC2)c(-c2ccc(S(N)(=O)=O)c(F)c2)o1`, the “activity change, negative = cytotoxicity” value is -9.6%.

Test system in another test: not listed separately
The test is described as follows: HepG2 cells viability qHTS for Zika virus inhibitors (AID 1347168). Further: on the % scale 0 is the no-effect control and ±100 the full control effect. The settings on record: Zika counter-screen; series mostly up to 45.9 µM; activity change, negative = cytotoxicity: at the top concentration. The essentials: as §1
As to `O=C(Nc1ccc(S(=O)(=O)N2CCOCC2)cc1)c1cc(Cl)ccc1NS(=O)(=O)c1ccc(Cl)s1`, the “activity change, negative = cytotoxicity” value is -16.1%.
In the case of `CCC(=O)O[C@H]1[C@H](O[C@@H]2[C@@H](C)[C@H](O[C@H]3C[C@@](C)(OC)[C@@H](O)[C@H](C)O3)[C@@H](C)C(=O)O[C@H](CC)[C@@](C)(O)[C@H](O)[C@@H](C)C(=O)[C@H](C)C[C@@]2(C)O)O[C@H](C)C[C@@H]1N(C)C`, the “activity change, negative = cytotoxicity” value is 0.768%.
Turning to `O=C1NC(=O)/C(=C/c2ccc3c(c2)OC(F)(F)O3)S1`, the “activity change, negative = cytotoxicity” value is -3.7%.
The same measure, in the same setting: as for `N[C@@H](Cc1cc(I)c(O)c(I)c1)C(=O)O`, the figure is -0.271%; as for `Cc1nc(C2CCCCC2)c(-c2ccc(S(N)(=O)=O)c(F)c2)o1`, -1.77%.
